Screens as filed in PubChem.
Shown are actives, neighbours in structure and some others; about 19% of the full set was active somewhere.
DT40 TDP1 no CPT = qHTS for Inhibitors of human tyrosyl-DNA phosphodiesterase 1 (TDP1): qHTS in cells in absence of CPT; DT40 Tdp1-/- hTDP1 cells, no CPT, ATP luminescence, 48 h; Potency, µM (titrated, usually from 46.2 µM), without a hit: at the highest dose activity change, negative = growth inhibition, hits mostly inhibitors; actives 15% (n = 420,000); AID 686978, 2013; also: potency is read from the fitted curve at half-maximal effect; nearly all actives have a fitted effect of over 55% in size
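Chicken DT40 Tdp1-/- cells complemented with human TDP1, screened without camptothecin (DMSO vehicle only), 400 cells/well. Compounds pin-transferred, cells incubated at 37 °C for at least 48 hr. Growth read as ATP-dependent luminescence (CellTiter-Glo, 30 min at RT).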
HT1080-NT tox = qHTS for induction of synthetic lethality in tumor cells producing 2HG: qHTS for the HT-1080-NT fibrosarcoma cell line; HT-1080-NT fibrosarcoma viability, CellTiter-Glo ATP luminescence, 48 h; Potency, µM (series often up to 46.1 µM), for inactives: top-dose activity, negative = less viability, actives largely listed as cytotoxic; actives 1.6% (n = 360,000); AID 686970, 2013;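 also: NT is the 2HG producing partner of a matched IDH1 knockdown line; potency is read from the fitted curve at half-maximal effect; 0% = DMSO-treated cells and -100% = media-only wells without cells; nearly all actives have a fitted effect of over 55% in size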
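Viability by CellTiter-Glo luminescence after 48 h compound exposure at 37C of HT-1080-NT cells (750/well, RPMI, 5% FBS). % activity scaled between DMSO wells and medium-only wells, then curve-fitted and categorized by curve class.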
HT1080 IDH1KD tx = qHTS for induction of synthetic lethality in tumor cells producing 2HG: qHTS for the HT-1080-IDH1KD cell line; Potency, µM (series often up to 46.1 µM), without a hit: at the highest dose activity, negative = toxicity, actives largely listed as cytotoxic; AID 686971, 2013; actives 2% (n = 360,000); HT-1080 IDH1 knockdown viability, ATP luminescence, 48 h;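 also: potency is read from the fitted curve at half-maximal effect; 0% = DMSO wells and -100% = cell-free medium wells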
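HT-1080-IDH1KD cells (IDH1 knocked down), 750/well in RPMI with 5% FBS, treated with compound 48 h at 37 degrees C. Viability by CellTiter-Glo luminescence, normalised to DMSO and no-cell wells; concentration-response curves classed.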
TDP1 cell CPT = qHTS for Inhibitors of human tyrosyl-DNA phosphodiesterase 1 (TDP1): qHTS in cells in presence of CPT; AID 686979, 2013; chicken DT40 Tdp1-/-;hTDP1 cells + 20 nM CPT, ATP luminescence, 48 h; Potency, µM (highest dose often 46.2 µM), without a hit: top-dose activity change, negative = growth inhibition, most hits filed as inhibitors; actives 12% (n = 420,000); also: potency is read from the fitted curve at half-maximal effect; nearly all actives have a fitted effect of over 55% in size
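Cell growth measured by CellTiter-Glo luminescence after a minimum 48 h, 37 C compound exposure with 20 nM CPT in Tdp1-knockout DT40 cells stably expressing hTDP1, seeded 400/well; qHTS titration format.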
IL1B secr inh = qHTS for Inhibitors of Inflammasome Signaling: IL-1-beta AlphaLISA Primary Screen | actives 4.7% (n = 360,000) | THP-1 LPS/ATP IL-1B secretion, AlphaLISA, 16 h; stronger effect = lower value | activity change, % at 57.5 µM; in the data active = activity change below about -50%; inconclusive = mostly about -30% to -49%
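Secreted IL-1B measured by AlphaLISA bead assay after 16 h compound exposure of THP-1 cells; compounds (final up to 57.5 uM) added 1 h before LPS (250 ng/mL) and ATP (1.25 mM) stimulation; lower signal means less secretion.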
Starred values were filed as active, the others as inactive; i = inactive; ? = inconclusive; · = no result given; [ ] = another dose, or the depositor's remark. Unless noted, calls follow the shape of the dose curve; as a rule, active = well fitted curve in the direction sought with a large enough effect; inconclusive = small, poorly fitted or top-dose-only effect, or another doubt; inactive = no such curve, though single readings can be large; an effect the other way counts as inactive or inconclusive. Unless noted, % is scaled to controls: 0 for no effect and ±100 for the full control effect.

SMILES	DT40 TDP1 no CPT	HT1080-NT tox	HT1080 IDH1KD tx	TDP1 cell CPT	IL1B secr inh
COC(=O)c1c(C)cccc1C1CN=NC12Cc1ccccc1C2=O (stereo unspecified)	?	0%	-2%	15µM*	-90*
CCNc1nc(NC(C)CC)nc(Oc2ccc(OCC)nn2)n1 (stereo unspecified)	9.2µM*	-17%	-2%	10µM*	68
CCCCCNC(=O)c1nc(-c2c(F)cccc2F)oc1-c1ccccc1	21µM*	-11%	-6%	?	-15
O=C(Nc1ccc(F)c(Cl)c1)c1cc(C2CCCCN2C(=O)c2ccc(Cl)cc2)on1 (stereo unspecified)	21µM*	-12%	10%	21µM*	?
CCOC(=O)c1ccccc1NC(=O)CSc1nc2ncccc2o1	-21%	·	·	4%	·
O=C(Nc1c(C(=O)Nc2cccc3ccccc23)cnn1-c1ccccc1)c1ccco1	?	-8%	0%	?	-3
COC(=O)C1=C(C)N(Cc2ccccc2)C(=O)/C1=C\c1ccco1	18µM*	-3%	-8%	?	2
c1ccc(-c2nnc3n2N=C(c2ccc4c(c2)OCO4)CS3)nc1	-8%	12%	4%	5%	-21
O=C(CN1C(=O)CCc2cc(S(=O)(=O)N3CCOCC3)ccc21)NCc1ccc(Cl)cc1	-17%	·	·	-17%	·
CCn1c(C(=O)NCc2cccc(Br)c2)cc2oc3ccccc3c21	15µM*	·	·	?	·
Cc1[nH]c2ccccc2c1C(O)CN1CCN(c2cccc(C(F)(F)F)c2)CC1 (stereo unspecified)	18µM*	?	?	23µM*	-103*
CCCCCCCCCCCCC/C=C/[C@@H](O)[C@H](CO)NCCCCCCCC	-24%[4.12 µM]	·	·	-1%[4.12 µM]	·
O=C1c2ccccc2C(Nc2ccc(S(=O)(=O)N3CCCCC3)cc2)N1c1ccccn1 (stereo unspecified)	21µM*	2%	-1%	?	?
CC1CCCN(S(=O)(=O)c2ccc(NC(=O)Cc3ccc(S(=O)(=O)N4CCOCC4)s3)cc2)C1 (stereo unspecified)	18µM*	-9%	-8%	?	?
COC(=O)[C@@]12C[C@@H](CC(=O)N3CCN(C(=O)c4ccco4)CC3)C(=O)N(Cc3ccccc3)C1=CCC(C)(C)C2	15µM*	9%	-1%	?	-5
O=C(Nc1ccccc1)Nc1nnc(Cc2ccccc2F)s1	-9%	-2%	-28%	6%	6
CCCN1CCN(CCCNC(=O)c2ccc3c(c2)sc2nc(-c4ccc(OCC)cc4)cn23)CC1	2.9µM*	·	·	1.8µM*	·
CC(=O)N1CCN(C(=O)CNc2cc(C(F)(F)F)ccc2OCC(F)(F)F)CC1	-12%	1%	9%	-6%	-57*
O=C(CCCCl)NC(=S)Nc1cc(C(F)(F)F)ccc1N1CCOCC1	15µM*	-16%	-13%	?	?
Cc1ccccc1OCCCCn1cnc2ccccc21	13µM*	-8%	?	12µM*	-19
CCc1noc(C)c1C(=O)OCC(=O)N1CCc2ccccc21	2.3µM*	-5%	-3%	5%	0
COCCSc1nc2c(c(=O)[nH]c(=O)n2C)n1CCC(C)C	-29%	-3%	-11%	?	-1
CCN1C(=NCCc2ccccn2)N[C@@H](c2cccc(C(F)(F)F)c2)C(C(=O)OC)=C1C	16µM*	-10%	1%	11µM*	?
C=CCSc1nc(=O)n2ccc(C)cc2n1	?	14%	15%	-17%	1
O=C1N(Cc2cccc(Cl)c2)C[C@@H]2C[C@@H](c3cccc4cccnc34)N3CCC[C@@]123	?	?	?	?	-28
SMILES	DT40 TDP1 no CPT	HT1080-NT tox	HT1080 IDH1KD tx	TDP1 cell CPT	IL1B secr inh
Cc1cccc(C(=O)OCC(=O)Nc2c(C)n(C)n(-c3ccccc3)c2=O)c1O	8%	6%	8%	-12%	2
COc1ccc(C2NC(c3ccc(OC)cc3)C(c3ccccc3)C(=O)C2c2ccccc2)cc1 (stereo unspecified)	21µM*	1%	-15%	-23%	-6
COc1ccc(-c2c(-c3ccsc3)oc(=O)c3cc(OC)c(OC)cc23)cc1	?	13%	9%	?	40
O=S(=O)(c1ccc(Cl)s1)N1CCN(CCc2ccccc2)CC1	-26%	-13%	-10%	-21%	i
COc1ccc(-c2cc(C(=O)NCCN3CCOCC3)c3ccccc3n2)cc1	?	-3%	-18%	-24%	-12
Cc1nn(CCC#N)c(N)c1C1(O)C(=O)Nc2c(Cl)cc(Cl)cc21 (stereo unspecified)	3.7µM*	-10%	0%	16µM*	134
O=C(NCc1cccc(C(F)(F)F)c1)C1CC2Cn3c(nc4ccccc43)C2N1Cc1ccccc1 (stereo unspecified)	13µM*	0%	-5%	-90%	-9
CCCCNC(=O)c1nc(-c2cc3ccccc3[nH]2)oc1-c1cccc(C(F)(F)F)c1	?	-1%	1%	15µM*	-3
Cc1cc(N2CCN(C(C(=O)NC3CCCC3)C(C)(C)C)CC2)c2ccccc2n1 (stereo unspecified)	12µM*	?	?	?	-7
COc1ccccc1N1CCN(C(=O)C2CCN(S(=O)(=O)c3ccc(F)cc3)CC2)CC1	?	-1%	-3%	-15%	17
O=C(Cc1ccc([N+](=O)[O-])cc1)Oc1ccccc1	-1%	4%	14%	8%	7
CCCCN(C)CCC(=O)Nc1ccc(C)cc1	-15%	8%	8%	-10%	7
CC1CCN(S(=O)(=O)N2CCC(C(=O)NCCC3=CCCCC3)CC2)CC1	?	20%	7%	?	25
O=C1CCCC(O)=C1C(C#Cc1ccccc1)C1=C(O)CCCC1=O	5.2µM*	?	?	3.7µM*	-99*
CCCc1c(-c2ccccc2)ncn1Cc1ccccc1OC	5.8µM*	-27%	?	7.3µM*	7
CCOC(=O)c1cc(CC)sc1NC(=O)c1ccc(N2CCOCC2)c([N+](=O)[O-])c1	-14%	0%[9.24 µM]	5%	0%	?
